Test [1] is described as follows: binders of probe aFSTL3 on microarray, primary screen, stem cell growth factor project, biochemical, small-molecule microarray, fluorescence 635/667 (AID 1064).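 Also: measures binding of the biotinylated anti-FSTL3 antibody to printed compounds.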 The settings on record: higher = more signal.
A short description of test [2]: binders from COS7 lysate, DM2A8 probe, primary screen, torsin A project, cell lysate, small-molecule microarray, fluorescence 635/667 (AID 1065). The settings on record: higher = more signal, COS7 lysate expressing mutant human TOR1A.
A short description of test [3]: binders of probe aFGF2 on microarray, primary screen, stem cell growth factor project, biochemical, small-molecule microarray, fluorescence 635/667 (AID 1067).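 Also: measures binding of biotinylated aFGF2 protein to printed compounds on slides; z-score merges feature fluorescence and signal-to-noise across triplicate slides.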 The settings on record: higher = more signal.
The nature of test [4]: binders of probe aFGF10 on microarray, primary screen, stem cell growth factor project, biochemical, small-molecule microarray, fluorescence 635/667 (AID 1071).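 Also: score merges 667 nm spot intensity and signal to noise from triplicate slides.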 The settings on record: higher = more signal.
The target of test [5] is Neurogenic locus notch homolog protein 2 (Homo sapiens) (UniProt Q04721). Kind of test: Notch2 binders on small-molecule microarrays, primary screen, biochemical, small-molecule microarray, 635 nm fluorescence, stem cell growth factors (AID 1073). The settings on record: Notch2 binding, higher = more signal.
Test [6] deals with Pro-neuregulin-1, membrane-bound isoform (Homo sapiens) (UniProt Q02297). Kind of test: NRG1 binders on small-molecule microarrays, primary screen, psychiatric disease protein project, biochemical, small-molecule microarray, fluorescence 635/667 (AID 1075).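 Also: score combines 667 nm spot fluorescence with signal to noise.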 The settings on record: NRG1 binding, 635 nm fluorescence, higher = more signal.
In test [7] the test system is Neuregulin-1 EGF-like domain. The test can be described thus: binders of neuregulin-1 EGF-like domain, primary screen, biochemical, small-molecule microarray, 635 nm fluorescence (AID 1081).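 Also: binding of the protein to compounds printed on small-molecule microarray slides.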 The settings on record: small-molecule microarray binding, higher = more signal.
Test [8] in a line: FRG1 promoter luciferase signal modulators, primary screen, FRG1 inhibition for FSHD, cell-based, C2C12 myotubes, firefly/Renilla luciferase, luminescence (AID 1084). The settings on record: higher = more signal, called active from +8 up or from −8 down.
The nature of test [9]: binders of probe aFST on microarray, primary screen, stem cell growth factor project, biochemical, small-molecule microarray, fluorescence 635/667 (AID 1086).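 Also: score merges 667 nm fluorescence with signal-to-noise of each printed compound spot.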 The settings on record: higher = more signal.
Test [10] can be described thus: binders of probe aHhip on microarray, primary screen, stem cell growth factor project, biochemical, small-molecule microarray, fluorescence 635/667 (AID 1087).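 Also: score merges spot fluorescence at 667nm with spot signal to noise ratio.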 The settings on record: higher = more signal.

The source made the active and inactive calls.

Neurogenic locus notch homolog protein 2 (Homo sapiens), sequence (Q04721 whole entry, looked up, canonical isoform): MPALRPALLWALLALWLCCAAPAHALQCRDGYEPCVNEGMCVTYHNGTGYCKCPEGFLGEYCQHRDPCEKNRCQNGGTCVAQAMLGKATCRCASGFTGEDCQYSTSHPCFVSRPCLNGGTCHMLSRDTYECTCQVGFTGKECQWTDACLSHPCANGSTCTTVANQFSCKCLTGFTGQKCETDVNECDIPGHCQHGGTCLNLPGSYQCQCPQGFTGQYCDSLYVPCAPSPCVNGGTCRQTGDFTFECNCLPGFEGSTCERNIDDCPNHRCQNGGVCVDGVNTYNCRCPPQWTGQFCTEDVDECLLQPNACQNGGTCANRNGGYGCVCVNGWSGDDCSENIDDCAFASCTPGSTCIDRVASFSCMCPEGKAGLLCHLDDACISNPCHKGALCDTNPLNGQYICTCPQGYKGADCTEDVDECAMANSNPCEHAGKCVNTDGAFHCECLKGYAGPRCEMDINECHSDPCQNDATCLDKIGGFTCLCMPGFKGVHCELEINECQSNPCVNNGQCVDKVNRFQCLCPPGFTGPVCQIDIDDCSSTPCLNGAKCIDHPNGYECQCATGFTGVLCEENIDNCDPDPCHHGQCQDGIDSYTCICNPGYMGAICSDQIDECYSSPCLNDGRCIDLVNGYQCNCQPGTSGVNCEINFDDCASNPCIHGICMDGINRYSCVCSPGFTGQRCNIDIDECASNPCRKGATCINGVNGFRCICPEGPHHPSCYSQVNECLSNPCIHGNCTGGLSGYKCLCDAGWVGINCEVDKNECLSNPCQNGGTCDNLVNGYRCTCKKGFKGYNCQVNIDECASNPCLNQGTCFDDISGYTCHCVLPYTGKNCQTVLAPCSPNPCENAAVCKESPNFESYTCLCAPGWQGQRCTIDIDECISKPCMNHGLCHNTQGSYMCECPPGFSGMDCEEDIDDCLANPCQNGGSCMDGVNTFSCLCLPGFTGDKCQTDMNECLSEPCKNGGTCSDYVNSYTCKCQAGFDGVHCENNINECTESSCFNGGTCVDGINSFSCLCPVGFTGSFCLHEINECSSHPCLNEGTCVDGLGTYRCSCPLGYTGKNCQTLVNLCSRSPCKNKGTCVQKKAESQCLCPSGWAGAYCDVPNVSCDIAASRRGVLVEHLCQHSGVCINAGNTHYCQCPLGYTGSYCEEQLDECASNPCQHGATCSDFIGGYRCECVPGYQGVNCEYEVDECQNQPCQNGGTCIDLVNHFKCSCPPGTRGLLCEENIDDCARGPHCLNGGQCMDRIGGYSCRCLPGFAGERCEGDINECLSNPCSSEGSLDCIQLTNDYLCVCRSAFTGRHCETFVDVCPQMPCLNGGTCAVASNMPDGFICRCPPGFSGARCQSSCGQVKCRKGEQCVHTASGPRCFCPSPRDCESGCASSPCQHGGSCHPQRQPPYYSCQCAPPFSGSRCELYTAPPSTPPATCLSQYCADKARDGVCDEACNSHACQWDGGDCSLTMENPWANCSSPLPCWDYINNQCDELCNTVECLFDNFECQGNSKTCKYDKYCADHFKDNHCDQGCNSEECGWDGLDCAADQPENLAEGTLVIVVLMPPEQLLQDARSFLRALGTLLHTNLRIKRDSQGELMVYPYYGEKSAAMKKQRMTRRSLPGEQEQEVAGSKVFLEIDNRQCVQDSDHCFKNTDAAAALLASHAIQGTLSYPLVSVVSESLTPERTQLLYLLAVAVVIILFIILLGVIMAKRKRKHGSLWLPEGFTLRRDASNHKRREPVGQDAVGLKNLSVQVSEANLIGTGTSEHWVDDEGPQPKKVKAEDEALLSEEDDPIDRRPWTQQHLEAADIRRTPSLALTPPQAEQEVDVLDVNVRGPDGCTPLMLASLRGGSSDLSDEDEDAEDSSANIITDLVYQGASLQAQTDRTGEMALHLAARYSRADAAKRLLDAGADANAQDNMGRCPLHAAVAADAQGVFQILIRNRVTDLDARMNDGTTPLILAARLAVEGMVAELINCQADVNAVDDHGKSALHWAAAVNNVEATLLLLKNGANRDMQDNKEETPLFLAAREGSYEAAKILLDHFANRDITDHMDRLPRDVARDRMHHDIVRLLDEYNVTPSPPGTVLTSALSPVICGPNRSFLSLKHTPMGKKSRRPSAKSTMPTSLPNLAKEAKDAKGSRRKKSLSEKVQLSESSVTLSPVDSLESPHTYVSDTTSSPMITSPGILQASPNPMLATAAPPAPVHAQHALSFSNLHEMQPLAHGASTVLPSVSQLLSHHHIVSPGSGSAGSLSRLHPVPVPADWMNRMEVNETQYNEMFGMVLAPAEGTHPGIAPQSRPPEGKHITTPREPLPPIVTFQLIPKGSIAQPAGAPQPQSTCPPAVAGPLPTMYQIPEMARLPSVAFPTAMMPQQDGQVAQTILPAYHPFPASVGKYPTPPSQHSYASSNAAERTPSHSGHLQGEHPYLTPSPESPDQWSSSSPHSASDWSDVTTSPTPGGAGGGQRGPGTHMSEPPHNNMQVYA
Pro-neuregulin-1, membrane-bound isoform (Homo sapiens), sequence (Q02297 whole entry, looked up, the tested form may be a part, canonical isoform): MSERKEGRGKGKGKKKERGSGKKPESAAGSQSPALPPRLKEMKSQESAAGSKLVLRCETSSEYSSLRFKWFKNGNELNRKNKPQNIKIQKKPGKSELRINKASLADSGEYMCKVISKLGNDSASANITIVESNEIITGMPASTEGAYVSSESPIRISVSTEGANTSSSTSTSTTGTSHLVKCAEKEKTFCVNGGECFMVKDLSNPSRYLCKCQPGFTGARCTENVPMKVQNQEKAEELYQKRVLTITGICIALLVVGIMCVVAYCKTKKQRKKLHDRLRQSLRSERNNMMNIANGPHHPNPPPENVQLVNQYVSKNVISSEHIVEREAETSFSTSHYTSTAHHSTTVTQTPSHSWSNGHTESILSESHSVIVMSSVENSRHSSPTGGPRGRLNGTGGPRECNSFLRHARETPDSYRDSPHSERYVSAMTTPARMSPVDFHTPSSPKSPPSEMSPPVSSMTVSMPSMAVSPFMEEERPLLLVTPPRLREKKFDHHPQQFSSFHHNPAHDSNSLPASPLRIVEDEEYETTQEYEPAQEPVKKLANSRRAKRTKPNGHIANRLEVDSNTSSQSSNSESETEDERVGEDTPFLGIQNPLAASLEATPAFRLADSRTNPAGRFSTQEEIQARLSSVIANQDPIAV

As to `COc1ccc(O[C@@H]2[C@H](O)CO[C@H]2C=CC#Cc2ccccc2)cc1`, the composite z-score in test [1] was -0.389; in [2], 0.511; in test [3] it was -0.159; in test [4] it was 0.0175; in test [5], -0.22; in test [6], 0.068. In addition, the composite z-score in [7] is -0.203; in [9] it was -0.182; in test [10] it was -0.0237. In addition, in [8], the z-score is -0.606 (inactive).

`CC(CCC(=O)OC[C@H]1O[C@H](C#Cc2ccccc2)C=C[C@@H]1Oc1ccc(C)cc1)=NO[C@@H](C)c1cn([C@H](CO)Cc2ccccc2)nn1`: the composite z-score in test [1] was -0.583; in test [2] it was 0.0364; in [3], 0.0092; in test [4], 0.63; in [5], 0.161; in test [6], 0.122. The composite z-score in test [7] is 0.0865; in test [9], 0.263; in test [10], -0.327. The z-score in test [8] was 1.02 (inactive).

Regarding `COCCCNC(=O)[C@]1(CCC(=O)OC(C)(C)C)N=C(c2ccc(OCCCO)cc2)O[C@@H]1c1ccccc1N=[N+]=[N-]`, the composite z-score in test [1] was 0.0081; in test [2] it was 1.27; in test [3], 0.15; in test [4], 0.891; in test [5] it was 1.33; in [6] it was 1.62. Also, the composite z-score is 1.36 in [7], 1.51 in test [9] and 0.107 in test [10]. Further, the z-score in [8] is 3.15 (inactive).

On to `O=C1CCCC2OC12C(O)CCc1ccccc1` (stereo not given), for which the composite z-score is -0.555 in test [1]; 0.475 in test [2]; -0.166 in test [3]; 0.411 in test [4]; 0.455 in test [5]; -0.333 in test [6]. Besides, the composite z-score in test [7] is -0.251; in [9], -0.0128; in [10], -0.226. The z-score in test [8] is 0.42 (inactive).

`C=CCOC(=O)[C@H]1[C@@H]2C(=O)O[C@@H](c3ccccc3)[C@@H](c3ccccc3)N2[C@@H](c2ccc(OCCOC(=O)[C@H]3C[C@H]4C(=O)N5CCC[C@H]5C(=O)N4[C@H]3c3cccc(OCCO)c3)cc2)[C@]12C(=O)Nc1ccc(I)cc12`: the composite z-score in [1] worked out at 1.82; in test [2], 1.9; in test [3], 0.522; in test [4] it was 0.92; in test [5] it was 1.47; in test [6], 2.91. Also, the composite z-score in [7] was 1.47; in [9], 2.63; in test [10], 0.794. Moreover, in test [8], the z-score is 1.07 (inactive).

`COC(=O)[C@@]1(Cc2ccc(F)cc2)[C@H]2c3cc(C(=O)N(C)C)n(Cc4ccc(OC)c(OC)c4)c3C[C@H]2CN1C(=O)c1ccccc1`: the composite z-score was 0.257 in test [1]; -0.0565 in test [2]; 0.184 in [3]; 0.551 in test [4]; 1.56 in test [5]; 0.641 in [6]. Besides, the composite z-score in test [7] was determined as 1.44; in test [9], 0.169; in [10], 0.402. Also, the z-score in [8] was 0.619 (inactive).

`COC(=O)[C@H](C)NC(=O)CCC1CC(OC(=O)NCc2cccc3ccccc23)CC2(CCCC(COC(=O)NCC3CCCCC3)O2)O1` (stereo not given in full): the composite z-score in test [1] is -0.641; in [2], 0.585; in test [3], -0.0775; in test [4], 0.406; in [5], 1.34; in test [6] it was 1.06. The composite z-score in [7] amounted to 1.16; in test [9], 0.715; in test [10], 0.21. Besides, the z-score in [8] was 0.619 (inactive).

As to `CC(CCN1CCc2nc(-c3ccccc3)c(-c3ccccc3)cc2C1)=NOC[C@@H](C)[C@H](OCc1ccccc1)C(C)C`, the composite z-score in test [1] was -0.0574; in test [2] it was -1.01; in test [3] it was -0.172; in test [4], -0.756; in test [5], -1.63; in [6] it was 0.0189. For the same compound, the results for the composite z-score in test [7], in [9] and in test [10] were -0.0462, -0.32 and -0.206, respectively. In [8], the z-score is 0.764 (inactive).

In the case of `CCN1C(=O)[C@H]2[C@H]3[C@H](O)[C@H](O)CC(=NOC[C@@H](C)[C@H](OCc4ccccc4)C(C)C)[C@@H]3CC[C@H]2C1=O`, the composite z-score in test [1] is -0.468; in test [2], 1.28; in test [3], -0.128; in test [4] it was 0.523; in test [5], 0.399; in [6], 1.24. Besides, the results for the composite z-score in test [7], in [9] and in test [10] were 0.221, 0.0662 and -0.169, respectively. In test [8], the z-score was 0.199 (inactive).

Regarding `CC(CCN1CCc2nc(-c3ccccc3)c(-c3ccccc3)cc2C1)=NO[C@H](C)c1cn([C@@H]2COC[C@H]2O)nn1`, the composite z-score is -0.388 in test [1]; 1.4 in [2]; -0.0867 in test [3]; 0.259 in [4]; 0.295 in test [5]; 0.646 in test [6]. Besides, the composite z-score in test [7] was 1.03; in test [9], 0.133; in test [10] it was -0.0237. Moreover, the z-score in [8] was -0.203 (inactive).

With `CS(=O)(=O)CCOC(=O)C1=CC(CCCO)=CC(c2cccs2)N(Cc2cccc(OC(F)(F)F)c2)C=C1C(=O)OCCS(C)(=O)=O` (stereo not given), the composite z-score in test [1] is -0.215; in [2] it was 1.76; in test [3], -0.0753; in test [4], 0.0557; in [5], 1.14; in test [6] it was 1.8. For the same compound, the composite z-score in [7] was 1.14; in [9] it was 0.425; in test [10], -0.191. For the same compound, the z-score in test [8] was -0.176 (inactive).

Values taken from PubChem BioAssay.
